PubChem BioAssay (EPA / NIEHS)
Results filed as inconclusive are left out. The source made the active and inactive calls. How the source made its calls, unless noted: active means hit-call score of the fitted dose curve at least 0.9, where 1 is the maximum; inconclusive means response in the unintended direction; inactive means score below 0.9.

Tested on: not listed separately
Test: TOX21_PR_BLA_Followup_Agonist_viability: Viability Assessment in the Tox21 HEK293 Progesterone Receptor (PR) Agonism Beta-lactamase Follow-Up Assay (AID 2283935);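 further: signal loss means lower viability so actives are cytotoxic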
Procedure, shortened: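 Luminescent ATP quantitation (CellTiter-Glo, 30 min, room temperature) in the same wells as the beta-lactamase read, on PR-UAS-bla HEK293T cells exposed to compound for 16 hr at 37C in 2% charcoal-stripped serum.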
In the case of `C[C@]12CCC(=O)C=C1CC[C@@H]1[C@@H]2CC[C@@]2(C)[C@H]1CC[C@]2(C)O`, the outcome is reported as “inactive”. With `ClC(Cl)=C(c1ccc(Cl)cc1)c1ccc(Cl)cc1` the outcome was “inactive”. In the case of `CCCCCCCCCc1ccc(O)cc1`, the outcome is reported as “inactive”. In the case of `C[C@]12CCC(=O)C=C1CC[C@@H]1[C@@H]2CC[C@]2(C)C(=O)CC[C@@H]12`, the outcome is reported as “inactive”. With `ClC1=C(Cl)[C@]2(Cl)[C@@H]3[C@@H]4C[C@@H]([C@H]5O[C@@H]45)[C@@H]3[C@@]1(Cl)C2(Cl)Cl` the outcome was “inactive”. With `Oc1ccc(C(c2ccc(O)cc2)(C(F)(F)F)C(F)(F)F)cc1` the outcome was “inactive”. In the case of `CCC(=O)O[C@H]1CC[C@H]2[C@@H]3CCC4=CC(=O)CC[C@]4(C)[C@H]3CC[C@]12C`, the outcome is reported as “inactive”. In the case of `CC(C)(c1ccccc1)c1ccc(O)cc1`, the outcome is reported as “inactive”. In the case of `COc1ccc(O)c(C(C)(C)C)c1`, the outcome is reported as “inactive”. For `Clc1ccc(C(c2ccccc2Cl)C(Cl)(Cl)Cl)cc1` (centres undefined), the AC50 was 46.1 µM (active).

Tested on: not listed separately
Test: TOX21_PR_BLA_Followup_Antagonist_viability: Viability Assessment in the Tox21 HEK293 Progesterone Receptor (PR) Antagonism Beta-lactamase Follow-Up Assay (AID 2283936);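 further: cells exposed to compound with R5020 agonist for 16 h; hits lower the luminescence signal meaning cytotoxicity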
Procedure, shortened: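 PR-UAS-bla HEK293T cells in medium with 2% charcoal-stripped FBS were treated with compounds plus R5020 for 16 hr at 37C. After the beta-lactamase read, CellTiter-Glo was added to the same wells and luminescence read after 30 min at room temperature.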
In the case of `C[C@]12CCC(=O)C=C1CC[C@@H]1[C@@H]2CC[C@@]2(C)[C@H]1CC[C@]2(C)O`, the outcome is reported as “inactive”. With `ClC(Cl)=C(c1ccc(Cl)cc1)c1ccc(Cl)cc1` the outcome was “inactive”. In the case of `CCCCCCCCCc1ccc(O)cc1`, the outcome is reported as “inactive”. In the case of `C[C@]12CCC(=O)C=C1CC[C@@H]1[C@@H]2CC[C@]2(C)C(=O)CC[C@@H]12`, the outcome is reported as “inactive”. In the case of `ClC1=C(Cl)[C@]2(Cl)[C@@H]3[C@@H]4C[C@@H]([C@H]5O[C@@H]45)[C@@H]3[C@@]1(Cl)C2(Cl)Cl`, the outcome is reported as “inactive”. For `Oc1ccc(C(c2ccc(O)cc2)(C(F)(F)F)C(F)(F)F)cc1`, the outcome was “inactive”. For `N#Cc1ccc(N(CC(N)=O)CC(F)(F)F)cc1C(F)(F)F`, the outcome was “inactive”. With `CCC(=O)O[C@H]1CC[C@H]2[C@@H]3CCC4=CC(=O)CC[C@]4(C)[C@H]3CC[C@]12C` the outcome was “inactive”. With `CC(C)(c1ccccc1)c1ccc(O)cc1` the outcome was “inactive”. In the case of `COc1ccc(O)c(C(C)(C)C)c1`, the outcome is reported as “inactive”.

Molecular target: PGR (gene 5241) (UniProt P06401)
Sequence (P06401 whole entry, looked up): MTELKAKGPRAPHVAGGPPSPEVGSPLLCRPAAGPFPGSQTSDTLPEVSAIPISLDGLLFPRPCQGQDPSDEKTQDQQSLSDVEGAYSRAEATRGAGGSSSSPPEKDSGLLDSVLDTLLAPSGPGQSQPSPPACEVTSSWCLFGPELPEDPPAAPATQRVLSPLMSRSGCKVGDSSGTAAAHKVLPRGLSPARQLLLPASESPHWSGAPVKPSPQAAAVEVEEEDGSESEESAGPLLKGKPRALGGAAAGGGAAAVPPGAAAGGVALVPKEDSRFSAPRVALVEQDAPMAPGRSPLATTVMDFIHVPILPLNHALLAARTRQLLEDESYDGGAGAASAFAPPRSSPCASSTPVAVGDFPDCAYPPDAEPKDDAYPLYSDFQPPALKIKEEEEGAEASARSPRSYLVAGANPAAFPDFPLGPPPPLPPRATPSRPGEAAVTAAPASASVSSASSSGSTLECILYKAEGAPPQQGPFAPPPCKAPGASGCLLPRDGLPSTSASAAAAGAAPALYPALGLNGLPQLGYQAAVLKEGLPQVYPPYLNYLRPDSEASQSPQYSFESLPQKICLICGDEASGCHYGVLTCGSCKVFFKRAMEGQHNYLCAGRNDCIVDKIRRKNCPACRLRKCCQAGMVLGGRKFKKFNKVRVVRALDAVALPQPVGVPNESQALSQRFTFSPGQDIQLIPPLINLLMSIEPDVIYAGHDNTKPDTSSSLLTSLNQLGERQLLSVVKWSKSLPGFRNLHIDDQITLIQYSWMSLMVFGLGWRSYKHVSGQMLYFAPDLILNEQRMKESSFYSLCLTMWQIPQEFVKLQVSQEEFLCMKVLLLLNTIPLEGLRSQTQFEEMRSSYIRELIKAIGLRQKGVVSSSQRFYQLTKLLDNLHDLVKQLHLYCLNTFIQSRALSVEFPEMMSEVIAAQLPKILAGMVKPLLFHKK
Test: TOX21_PR_LUC_Followup_Agonist: Tox21 HEK293 Progesterone Receptor (PR) Agonism Luciferase Follow-Up Assay (AID 2283937; active means hit-call score of the fitted dose curve at least 0.9, where 1 is the maximum; inactive means score below 0.9)
Procedure, shortened: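 Luminescence read-out (ONE-Glo, 30 min at room temperature) of PR-driven luciferase in HEK293-PR-A-luc cells after 16 h compound exposure at 37C; gain of signal fitted relative to DMSO baseline.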
With `CC(C)(O)C(=O)Nc1ccc([N+](=O)[O-])c(C(F)(F)F)c1` the outcome was “inactive”. With `N#Cc1ccc(N(CC(N)=O)CC(F)(F)F)cc1C(F)(F)F` the outcome was “inactive”. For `CCC(=O)O[C@H]1CC[C@H]2[C@@H]3CCC4=CC(=O)CC[C@]4(C)[C@H]3CC[C@]12C`, the AC50 was 6.3 µM (active).

Molecular target: PGR (gene 5241) (UniProt P06401)
Test: TOX21_PR_LUC_Followup_Antagonist: Tox21 HEK293 Progesterone Receptor (PR) Antagonism Luciferase Follow-Up Assay (AID 2283938);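 further: curve fitted upward as signal gain over DMSO baseline despite antagonist label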
Procedure, shortened: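 A follow-up to the PR bla screen using HEK293-PR-A-luc cells, multiplexed with cell viability to flag cytotoxicity. Reporter luminescence after 16 h compound exposure was analysed relative to DMSO.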
With `C[C@]12CCC(=O)C=C1CC[C@@H]1[C@@H]2CC[C@@]2(C)[C@H]1CC[C@]2(C)O` the outcome was “inactive”. In the case of `ClC(Cl)=C(c1ccc(Cl)cc1)c1ccc(Cl)cc1`, the AC50 is reported as 21.6 µM (active). For `CCCCCCCCCc1ccc(O)cc1`, the outcome was “inactive”. With `C[C@]12CCC(=O)C=C1CC[C@@H]1[C@@H]2CC[C@]2(C)C(=O)CC[C@@H]12` the outcome was “inactive”. In the case of `ClC1=C(Cl)[C@]2(Cl)[C@@H]3[C@@H]4C[C@@H]([C@H]5O[C@@H]45)[C@@H]3[C@@]1(Cl)C2(Cl)Cl`, the AC50 is reported as 18.2 µM (active). In the case of `Oc1ccc(C(c2ccc(O)cc2)(C(F)(F)F)C(F)(F)F)cc1`, the AC50 is reported as 54.7 µM (active). With `N#Cc1ccc(N(CC(N)=O)CC(F)(F)F)cc1C(F)(F)F` the AC50 was 46.1 µM (active). In the case of `CCC(=O)O[C@H]1CC[C@H]2[C@@H]3CCC4=CC(=O)CC[C@]4(C)[C@H]3CC[C@]12C`, the outcome is reported as “inactive”. In the case of `CC(C)(c1ccccc1)c1ccc(O)cc1`, the AC50 is reported as 35.3 µM (active). With `COc1ccc(O)c(C(C)(C)C)c1` the outcome was “inactive”. In the case of `Clc1ccc(C(c2ccccc2Cl)C(Cl)(Cl)Cl)cc1` (centres undefined), the AC50 is reported as 15.6 µM (active).

Tested on: not listed separately
Test: TOX21_PR_LUC_Followup_Antagonist_viability: Viability Assessment in the Tox21 HEK293 Progesterone Receptor (PR) Antagonism Luciferase Follow-Up Assay (AID 2283940)
Procedure, shortened: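 Read-out: CellTiter-Glo ATP luminescence, loss of signal taken as reduced viability. Cells: HEK293-PR-A-luc, 3,000/well, 5 h settling, then 16 h compound exposure at 37C, 0% CO2.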
With `CC(C)(O)C(=O)Nc1ccc([N+](=O)[O-])c(C(F)(F)F)c1` the outcome was “inactive”. For `ClC(Cl)=C(c1ccc(Cl)cc1)c1ccc(Cl)cc1`, the outcome was “inactive”. With `CCCCCCCCCc1ccc(O)cc1` the outcome was “inactive”. In the case of `C[C@]12CCC(=O)C=C1CC[C@@H]1[C@@H]2CC[C@]2(C)C(=O)CC[C@@H]12`, the outcome is reported as “inactive”. In the case of `ClC1=C(Cl)[C@]2(Cl)[C@@H]3[C@@H]4C[C@@H]([C@H]5O[C@@H]45)[C@@H]3[C@@]1(Cl)C2(Cl)Cl`, the outcome is reported as “inactive”. With `N#Cc1ccc(N(CC(N)=O)CC(F)(F)F)cc1C(F)(F)F` the outcome was “inactive”. With `CCC(=O)O[C@H]1CC[C@H]2[C@@H]3CCC4=CC(=O)CC[C@]4(C)[C@H]3CC[C@]12C` the outcome was “inactive”. With `CC(C)(c1ccccc1)c1ccc(O)cc1` the outcome was “inactive”. In the case of `COc1ccc(O)c(C(C)(C)C)c1`, the outcome is reported as “inactive”. In the case of `Clc1ccc(C(c2ccccc2Cl)C(Cl)(Cl)Cl)cc1` (centres undefined), the outcome is reported as “inactive”.
